Screening data: PubChem BioAssay, several laboratories
Rin1 Abl inh = blocks binding of human Rin1 to Abl; P00519+Q13671; TR-FRET Rin1/Abl binding, biochemical; 360,000 tested, 0.4% active; inhibition, % at 7.35 µM; AID 588664; in the data active = inhibition above about 5%, passing the limit was not always enough
Hck Nef HTS = human Hck-Nef kinase inhibition. AID 463187. inhibition, % at 20 µM. 220,000 tested, 0.68% active. Recombinant Hck-YEEI plus Nef, Z-Lyte FRET kinase assay;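 active = Hck-Nef kinase inhibition above about 50%, limit read from the data; inactive = inhibition below that limit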
Target sequence (P08631 whole entry, looked up): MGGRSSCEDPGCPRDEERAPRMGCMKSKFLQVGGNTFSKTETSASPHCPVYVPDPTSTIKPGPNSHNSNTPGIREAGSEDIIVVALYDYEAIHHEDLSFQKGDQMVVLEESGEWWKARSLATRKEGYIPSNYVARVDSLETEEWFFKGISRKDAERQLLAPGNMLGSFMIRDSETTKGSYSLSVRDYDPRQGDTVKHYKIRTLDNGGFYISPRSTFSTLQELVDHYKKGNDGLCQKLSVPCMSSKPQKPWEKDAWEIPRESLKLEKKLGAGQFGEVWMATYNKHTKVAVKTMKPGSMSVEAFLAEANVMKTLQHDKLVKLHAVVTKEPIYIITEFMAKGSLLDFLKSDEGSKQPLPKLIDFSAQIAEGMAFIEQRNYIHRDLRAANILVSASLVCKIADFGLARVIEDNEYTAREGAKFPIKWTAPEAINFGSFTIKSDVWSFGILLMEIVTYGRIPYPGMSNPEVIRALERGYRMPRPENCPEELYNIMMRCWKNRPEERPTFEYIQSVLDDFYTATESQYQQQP
PREPL inh = inhibits the human prolyl oligopeptidase-like enzyme; Q4J6C6; recombinant PREPL, fluorescence polarization activity-based probe; inhibition, % at 5.96 µM; 320,000 tested, 0.68% active; in the data active = inhibition above about 43%
p97 inhibitor = blocks human p97 ATPase activity; P55072; recombinant p97 ATPase, Kinase-Glo ATP luminescence, 3 h; inhibition, % at 8 µM; 220,000 tested, 0.42% active; AID 1481; in the data active = inhibition above about 15%
LYPLA2 counter = counter-screen for PME1 inhibitors: inhibitors of human LYPLA2. O95372. recombinant LYPLA2, FP-Rh probe fluorescence polarization. 320,000 tested, 0.38% active. inhibition, % at 5.9 µM;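 active = inhibition above the screen-wide mean plus 3 SD, limit set per campaign, cut at about 26% in these data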
LYPLA1 counter = counter-screen for PME1 inhibitors: inhibitors of human LYPLA1 | O75608 | recombinant LYPLA1, FP-Rh probe fluorescence polarization | inhibition, % at 5.9 µM | 320,000 tested, 0.16% active | AID 2174;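 active = inhibition above the mean of all tested compounds plus 3 SD, set per campaign, cut at about 14% in these data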;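 note: inhibitors block serine hydrolase probe labeling of LYPLA1 so polarization falls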
Target sequence (O75608 whole entry, looked up): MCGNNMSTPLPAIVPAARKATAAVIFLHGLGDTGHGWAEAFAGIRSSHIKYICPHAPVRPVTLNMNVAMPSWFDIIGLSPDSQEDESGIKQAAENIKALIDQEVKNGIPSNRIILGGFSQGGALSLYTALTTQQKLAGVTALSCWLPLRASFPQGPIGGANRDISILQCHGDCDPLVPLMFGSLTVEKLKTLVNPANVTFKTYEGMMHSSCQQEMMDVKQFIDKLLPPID
p97 inh conf = confirmation of human p97 ATPase inhibitors; shares compounds with p97 inhibitor; 760 tested, 44% active; AID 1517; inhibition, % at 8 µM; recombinant p97 ATPase, Kinase-Glo ATP luminescence;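 active = percent inhibition of p97 ATPase above a set limit, the primary screen's mean plus 3 SD, cut at about 15% in these data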
LYPLA2 confirm = LYPLA2 (human) inhibition, confirmation counter-screen | shares compounds with LYPLA2 counter | recombinant LYPLA2, FP-Rh probe fluorescence polarization | inhibition, % at 5.9 µM | 1,100 tested, 72% active | AID 2232;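 active = mean inhibition across replicates above the hit cutoff set in the primary screen, cut at about 26% in these data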;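 note: blocked labeling of the enzyme by serine hydrolase FP-Rh probe lowers polarization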
PREPL confirm = confirmation of human PREPL enzyme inhibitors | 2,000 tested, 67% active | shares compounds with PREPL inh | recombinant PREPL, fluorescence polarization activity probe | inhibition, % at 5.96 µM | AID 2803; in the data active = inhibition above about 43%
Hck Nef conf = confirmation of Hck-Nef kinase inhibitors; Recombinant Hck-YEEI:Nef, Z-Lyte FRET kinase assay; calls only at 10 µM; shares compounds with Hck Nef HTS; AID 463188; 1,300 tested, 28% active;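 active = average inhibition of at least 50%, with Z-scores no higher than 3 in both the phospho-tyrosine peptide and fluorescence counterscreens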
Rin1-Abl confirm = confirmation of inhibitors of human Rin1-Abl interaction; shares compounds with Rin1 Abl inh; TR-FRET Rin1-Abl binding, purified proteins; AID 602124; inhibition, % at 7.35 µM; 1,300 tested, 49% active
GFP quench = quenches GFP fluorescence, counter-screen for Rin1-Abl inhibitors | shares compounds with Rin1 Abl inh | inhibitors/quenchers counterscreen | 1,300 tested, 8.5% active | AID 602125 | inhibition, % at 6.75 µM;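 note: ABL1-eGFP fusion protein alone without its partner RIN1-SBP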
GFP quench DR = quenches GFP in dose response, Rin1-Abl counter-screen; shares compounds with Rin1 Abl inh; GFP fluorescence interference/quenching counterscreen; IC50, µM; 230 tested, under 10 active; call rule not given here;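 note: ABL1-eGFP fusion protein alone without its RIN1 binding partner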
Each line names hits and unclear results; the compound was inactive in the other large screens (follow-up assays come after a bar, where shown). A selection: hits, their analogues and other compounds. The true share with any hit is near 1.7%. Cut-off read from the data, not from the text of the source, unless noted: active = inhibition above about 6.5%; inactive = the rest.

CC1CC(=O)c2c(cc3c(-c4c(O)cc(O)c5c(O)c6c(cc45)OC(C)CC6=O)c(O)cc(O)c3c2O)O1 (stereo not given)	PREPL inh 77.2, p97 inhibitor 56.0 | p97 inh conf 49.4 | PREPL confirm inactive
CCCCCn1c(NC(=O)c2ccco2)c(S(=O)(=O)c2ccc(C)cc2)c2nc3ccccc3nc21	Hck Nef HTS 56.2, p97 inhibitor 26.1 | p97 inh conf inactive
CCCCn1c(NC(=O)c2ccc(Br)o2)c(S(=O)(=O)c2ccccc2)c2nc3ccccc3nc21	Hck Nef HTS 84.2, p97 inhibitor 45.5 | p97 inh conf 21.7
COc1ccc(-c2csc(Cc3nnc(N4CCOCC4)n3-c3ccccc3)n2)cc1OC	none
CCOC(=O)N1CCN(CCC(=O)Nc2ccc(Br)cc2)CC1	none
O=C(NN1C(=O)/C(=C/C=C/c2ccco2)SC1=S)c1ccncc1	Hck Nef HTS 90.4, p97 inhibitor 40.4 | p97 inh conf inactive | Hck Nef conf inactive
O=C1/C(=C/c2ccco2)SC(=S)N1c1cccnc1	Hck Nef HTS 90.4, p97 inhibitor 18.4 (no result: PREPL inh, LYPLA2 counter, LYPLA1 counter) | p97 inh conf inactive | Hck Nef conf inactive
O=C(c1ccccn1)N1CCN(c2ccc(C(F)(F)F)cn2)CC1	none
O=C(NC1=NCCS1)c1ccccc1	none (no result: Hck Nef HTS, p97 inhibitor)
Oc1ccc(-c2nc3ccccc3s2)c(O)c1	Hck Nef HTS 163.0, p97 inhibitor 16.6 | p97 inh conf inactive
COc1ccc(OC)c(S(=O)(=O)NC2CCCCNC2=O)c1 (stereo not given)	none (no result: Hck Nef HTS, p97 inhibitor)
COc1cccc(NC(=O)C2(C)CCN2C(=O)Cc2ccc(C(C)C)cc2)c1 (stereo not given)	none (no result: Hck Nef HTS, PREPL inh, p97 inhibitor, LYPLA2 counter, LYPLA1 counter)
COc1ccc(/C=N\NC(=O)c2cc(O)c(O)c(O)c2)cc1CN1CCN(c2ccc(F)cc2)CC1	Rin1 Abl inh 52.6, PREPL inh 54.4, p97 inhibitor 16.6 | p97 inh conf 25.9 | PREPL confirm inactive | Rin1-Abl confirm 49.5 | GFP quench 11.4
COc1cc2c(C#N)c(N3CCCC3)nc(N)c2c(N)n1	Hck Nef HTS 62.9, p97 inhibitor 26.1 | p97 inh conf inactive | Hck Nef conf active
C[C@H](NC(=O)c1ncn2c1c(=O)[nH]c1ccccc12)c1ccccc1	none (no result: Hck Nef HTS, PREPL inh, p97 inhibitor, LYPLA2 counter, LYPLA1 counter)
CC1(C(=O)NCC2CC2)Cc2c(-c3ccc4c(c3)OCO4)ccnc2O1 (stereo not given)	none (no result: Hck Nef HTS, PREPL inh, p97 inhibitor, LYPLA2 counter, LYPLA1 counter)
CC(Oc1ccccc1F)C(=O)NNC(=O)CC(C)c1ccccc1 (stereo not given)	none (no result: Hck Nef HTS, p97 inhibitor)
COc1cc(-c2csc(C)n2)ccc1O	none
CC(C)C(C(=O)O)N1C(=O)/C(=C/C=C/c2ccco2)SC1=S (stereo not given)	Hck Nef HTS 83.1, p97 inhibitor 19.0 | p97 inh conf inactive | Hck Nef conf inactive
CC1=NN(c2ccccc2)C(=O)/C1=C\c1ccc(Oc2ccc([N+](=O)[O-])cc2[N+](=O)[O-])cc1	Rin1 Abl inh 7.4, p97 inhibitor 23.1, LYPLA2 counter 40.7 | p97 inh conf inactive | LYPLA2 confirm 30.9 | Rin1-Abl confirm inactive | GFP quench inactive
CC1Sc2ccc(S(=O)(=O)N3CCC(C(=O)N(C)Cc4ccco4)CC3)cc2NC1=O (stereo not given)	none (no result: Hck Nef HTS, p97 inhibitor)
Cc1ccc([C@@H]2CC=C(C(=O)O)[C@H](c3cccc(F)c3)N2S(=O)(=O)c2ccccc2C)cc1	none (no result: Hck Nef HTS, p97 inhibitor, LYPLA2 counter, LYPLA1 counter)
O=C1NNC(c2ccccc2)=N/C1=C\c1ccccc1Cl	Rin1 Abl inh 6.8, p97 inhibitor 17.5 (no result: PREPL inh, LYPLA2 counter, LYPLA1 counter) | p97 inh conf 18.3 | Rin1-Abl confirm 8.3 | GFP quench inactive
O=C1NC(=S)S/C1=C\c1cc2ccccc2nc1N1CCCCC1	none
CCOc1cc(-c2cc(-c3ccc(C)cc3)nc(N)c2C#N)ccc1O	none
COc1ccc(/C=C/C(=O)NCCCc2ccccc2)cc1	none
O=C(CCCN1C(=O)/C(=C/c2ccco2)SC1=S)Nc1cccc(C(=O)O)c1	Hck Nef HTS 81.7, p97 inhibitor 32.6 | p97 inh conf inactive | Hck Nef conf inactive
Oc1ccc(/C=N/NC(=S)Nc2cccnc2)c(O)c1O	Rin1 Abl inh 30.6, Hck Nef HTS 100.0, p97 inhibitor 19.6 (no result: PREPL inh, LYPLA2 counter, LYPLA1 counter) | p97 inh conf 19.9 | Hck Nef conf active | Rin1-Abl confirm 19.0 | GFP quench 14.8
Cn1cccc1/C=C1\SC(=Nc2cccc(O)c2)NC1=O	Hck Nef HTS 84.7, p97 inhibitor 15.7 | p97 inh conf inactive | Hck Nef conf active
COc1ccccc1C(=O)Oc1cc(N)n(S(=O)(=O)c2ccc(C)cc2)n1	Hck Nef HTS 94.3, p97 inhibitor 28.9 | p97 inh conf 39.4 | Hck Nef conf active
CCOC(=O)C1=C(C)OC2(O)c3ccccc3C(=O)C12O (stereo not given)	Rin1 Abl inh 22.3, p97 inhibitor 16.9 | p97 inh conf 27.3 | Rin1-Abl confirm 36.1 | GFP quench inactive | GFP quench DR inactive
COc1cccc(CN(C)C(=O)c2ccc(S(=O)(=O)Nc3ccccc3C)cc2)c1OC	none (no result: Hck Nef HTS, PREPL inh, p97 inhibitor, LYPLA2 counter, LYPLA1 counter)
O=C1/C(=C/C=C/c2ccco2)SC(=S)N1c1ccc(O)cc1	Rin1 Abl inh 5.7, Hck Nef HTS 97.7, p97 inhibitor 58.1 | p97 inh conf 31.1 | Hck Nef conf active
Cc1[nH][nH]c(=O)c1C(c1ccc(-c2cccc(Cl)c2)o1)c1c(C)[nH][nH]c1=O	Rin1 Abl inh 7.9, p97 inhibitor 35.8 | p97 inh conf 34.1 | Rin1-Abl confirm 8.5 | GFP quench inactive
Cc1cccc(C(=O)Nc2ccc(N3CCN(C(=O)c4ccco4)CC3)cc2)c1	none (no result: Hck Nef HTS, p97 inhibitor)
CC(=O)C1=C(C)OC2(O)c3ccccc3C(=O)C12O (stereo not given)	Rin1 Abl inh 17.9, p97 inhibitor 20.0 | p97 inh conf inactive | Rin1-Abl confirm 17.8 | GFP quench inactive | GFP quench DR inactive
O=C(CNC(=O)c1cc(S(=O)(=O)N2CCCCC2)ccc1N1CCOCC1)Nc1ccc(F)c(F)c1	none (no result: Hck Nef HTS, p97 inhibitor)
